The source of these data is PubChem BioAssay.

The structures appear in SMILES notation. Active and inactive are the calls of the source.

Assay [1] has as its system Plasmodium falciparum Sir2 (PF13_0152, Sir2A). Kind of assay: Plasmodium falciparum Sir2A binding compounds – biochemical, small-molecule microarray, 635 nm fluorescence, primary screen (AID 1098).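 Also: score merges spot fluorescence intensity with its signal-to-noise ratio.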 The note with it: fluorescence 635 nm, higher = more signal.
Assay [2] can be described thus: probe aDKK1 binding to arrayed compounds – biochemical, biotinylated probe, 635/667 nm fluorescence, primary screen (AID 1099).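 Also: score merges 667nm spot fluorescence with signal to noise across triplicate slides.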 As to conditions: small-molecule microarray, higher = more signal.
Assay [3] is described as follows: probe aCHRDL2 binding to arrayed compounds – biochemical, biotinylated probe, 635/667 nm fluorescence, primary screen (AID 1100). As to conditions: small-molecule microarray, higher = more signal.
Assay [4] can be described thus: change in splice reporter luminescence, either direction, cell-based, HEK293, spliceosome inhibition project, primary screen (AID 1101).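 Also: HEK293 cells carrying a splicing-competent luciferase reporter gene; test concentration not given here.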 As to conditions: HEK293 splicing luciferase reporter, 24 h, higher = more signal, called active from +8 up or from −8 down.
The target of assay [5] is Fibroblast growth factor 10 (Homo sapiens) (UniProt O15520). Description: compounds binding fibroblast growth factor 10 – biochemical, small-molecule microarray, 635 nm fluorescence, primary screen (AID 1102). The note with it: FGF10 binding, fluorescence 635 nm, higher = more signal.
Assay [6] relates to glycogen synthase kinase-3 (GSK3A per assay name; protocol says GSK3B). Description: compounds binding glycogen synthase kinase-3 – biochemical, small-molecule microarray, 635 nm fluorescence, GSK3A, primary screen (AID 1103). Also: the record names both GSK3A and GSK3B. The note with it: fluorescence 635 nm, higher = more signal.
The target in assay [7] is Epidermal growth factor receptor (Homo sapiens) (UniProt P00533). Kind of assay: compounds binding epidermal growth factor receptor – biochemical, small-molecule microarray, 635 nm fluorescence, primary screen (AID 1104).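 Also: score merges 667 nm emission intensity with spot signal to noise over triplicate slides.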 The note with it: EGFR binding, higher = more signal.
The target in assay [8] is Follistatin-related protein 3 (Homo sapiens) (UniProt O95633). Kind of assay: compounds binding follistatin-related protein 3 – biochemical, small-molecule microarray, 635 nm fluorescence, primary screen (AID 1105).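 Also: score merges emission near 667 nm and signal to noise per printed spot across three slides.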 The note with it: FSTL3 binding, higher = more signal.
The target in assay [9] is Dickkopf-related protein 1 (Homo sapiens) (UniProt O94907). Description: small molecules binding DKK1 protein – biochemical, small-molecule microarray, 635 nm fluorescence scan, primary screen (AID 1106).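 Also: score merges emission near 667 nm with signal to noise over three replicate slides.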 As to conditions: higher = more signal.
For assay [10], the system named is Inhibin beta A chain (activin A). Description: small molecules binding activin A – biochemical, small-molecule microarray, 635 nm fluorescence scan, primary screen (AID 1107).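 Also: mouse activin A protein probed at 4.33 µg/mL on printed slides; score merges bound-protein fluorescence near 667 nm with spot signal-to-noise.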 As to conditions: INHBA, higher = more signal.
The test system of assay [11] is Human papillomavirus type 1a protein E7 (residues 44-93). Description: small molecules binding HPV E7 44-93 – biochemical, small-molecule microarray, residues 44-93, 635 nm fluorescence, primary screen (AID 1108).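 Also: E7 fragment applied at 1 µg/mL in TBST for 1 h at 4 C; score combines spot fluorescence with its signal to noise ratio.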 As to conditions: fluorescence 635 nm, higher = more signal.
The nature of assay [12]: hepatitis C replication reporter changes, two-sided – Huh7 cells, luciferase reporter, HCV replication inhibitor project, primary screen (AID 1109).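 Also: huh7 hepatoma cells harbouring a luciferase neomycin HCV replicon reporter; luciferase luminescence as measure of HCV replicon replication; test concentration not given here.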 The note with it: Huh7 HCV replicon luciferase reporter, 48 h; higher = more signal.
Assay [13] addresses Left-right determination factor 2 (Homo sapiens) (UniProt O00292). Description: small molecules binding LEFTY2 protein – biochemical, small-molecule microarray, 635 nm fluorescence scan, primary screen (AID 1110). As to conditions: higher = more signal.
In assay [14] the target is Calmodulin-1 (Homo sapiens) (UniProt P0DP23). Description: small molecules binding calmodulin-1 with EGTA – biochemical, small-molecule microarray, Cy5-labelled CALM1, profiling panel (AID 1111).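 Also: labelled calmodulin applied in Tris saline Tween buffer holding calcium plus EGTA and DTT.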 As to conditions: Cy5-CALM1 binding fluorescence, higher = more signal.
Assay [15] shares this target. Description: small molecules binding Ca-loaded calmodulin-1 – biochemical, small-molecule microarray, Cy5-labelled CALM1, plus calcium, artefact control for SMM control-protein annotation, profiling panel (AID 1112).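 Also: score merges spot fluorescence with signal to noise from triplicate slides.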 As to conditions: Cy5-CALM1 binding fluorescence, higher = more signal.
Assay [16] is described as follows: probe aWnt5a binding to arrayed compounds – biochemical, biotinylated probe, 635/667 nm fluorescence, primary screen (AID 1113).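 Also: score merges 667 nm fluorescence intensity with signal-to-noise per printed feature.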 The note with it: small-molecule microarray, higher = more signal.
Assay [17] is described as follows: probe aShh binding to arrayed compounds – biochemical, biotinylated probe, 635/667 nm fluorescence, primary screen (AID 1114).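 Also: probe is biotin-labelled aShh protein from a stem cell growth factor screen; measures binding of labelled protein to compounds printed on the slide; score merges feature fluorescence at 667 nm with signal-to-noise.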 The note with it: small-molecule microarray, higher = more signal.
Assay [18] is described as follows: probe aNog binding to arrayed compounds – biochemical, biotinylated probe, 635/667 nm fluorescence, primary screen (AID 1115).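 Also: probe is biotinylated aNog protein used at 0.15 µg/mL for 1 h at 4 C; z-score combines 667 nm fluorescence of each spot with its signal to noise.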 As to conditions: small-molecule microarray, higher = more signal.
The target in assay [19] is Torsin-1A-interacting protein 1 (Homo sapiens) (UniProt Q5JTV8). Description: compound microarray binding of lysate hLAP1 – cell lysate, small-molecule microarray, COS7 lysate, 635/667 nm fluorescence, primary screen (AID 1116). The note with it: 635 nm fluorescence, higher = more signal.
In assay [20] the target is Alpha-bungarotoxin (Bungarus multicinctus) (UniProt P60615). Kind of assay: compounds binding labelled alpha-BTX control protein – biochemical, small-molecule microarray, Alexa647 label, 635/667 nm fluorescence, artefact control for SMM control protein annotation, profiling panel (AID 1117). As to conditions: alpha-BTX-A647 binding fluorescence, higher = more signal.
Chain of Alpha-bungarotoxin (Bungarus multicinctus) (P60615 whole entry, looked up): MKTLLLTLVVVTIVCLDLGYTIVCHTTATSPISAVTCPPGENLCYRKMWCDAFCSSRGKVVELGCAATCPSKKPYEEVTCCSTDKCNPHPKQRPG

Chain of Fibroblast growth factor 10 (Homo sapiens) (O15520 whole entry, looked up): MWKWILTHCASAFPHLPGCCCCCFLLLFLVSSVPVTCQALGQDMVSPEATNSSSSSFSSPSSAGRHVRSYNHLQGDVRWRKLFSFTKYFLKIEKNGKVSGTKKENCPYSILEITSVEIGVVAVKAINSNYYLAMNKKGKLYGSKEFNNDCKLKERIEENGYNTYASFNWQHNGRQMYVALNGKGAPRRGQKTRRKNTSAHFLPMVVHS
Chain of Epidermal growth factor receptor (Homo sapiens) (P00533 whole entry, looked up): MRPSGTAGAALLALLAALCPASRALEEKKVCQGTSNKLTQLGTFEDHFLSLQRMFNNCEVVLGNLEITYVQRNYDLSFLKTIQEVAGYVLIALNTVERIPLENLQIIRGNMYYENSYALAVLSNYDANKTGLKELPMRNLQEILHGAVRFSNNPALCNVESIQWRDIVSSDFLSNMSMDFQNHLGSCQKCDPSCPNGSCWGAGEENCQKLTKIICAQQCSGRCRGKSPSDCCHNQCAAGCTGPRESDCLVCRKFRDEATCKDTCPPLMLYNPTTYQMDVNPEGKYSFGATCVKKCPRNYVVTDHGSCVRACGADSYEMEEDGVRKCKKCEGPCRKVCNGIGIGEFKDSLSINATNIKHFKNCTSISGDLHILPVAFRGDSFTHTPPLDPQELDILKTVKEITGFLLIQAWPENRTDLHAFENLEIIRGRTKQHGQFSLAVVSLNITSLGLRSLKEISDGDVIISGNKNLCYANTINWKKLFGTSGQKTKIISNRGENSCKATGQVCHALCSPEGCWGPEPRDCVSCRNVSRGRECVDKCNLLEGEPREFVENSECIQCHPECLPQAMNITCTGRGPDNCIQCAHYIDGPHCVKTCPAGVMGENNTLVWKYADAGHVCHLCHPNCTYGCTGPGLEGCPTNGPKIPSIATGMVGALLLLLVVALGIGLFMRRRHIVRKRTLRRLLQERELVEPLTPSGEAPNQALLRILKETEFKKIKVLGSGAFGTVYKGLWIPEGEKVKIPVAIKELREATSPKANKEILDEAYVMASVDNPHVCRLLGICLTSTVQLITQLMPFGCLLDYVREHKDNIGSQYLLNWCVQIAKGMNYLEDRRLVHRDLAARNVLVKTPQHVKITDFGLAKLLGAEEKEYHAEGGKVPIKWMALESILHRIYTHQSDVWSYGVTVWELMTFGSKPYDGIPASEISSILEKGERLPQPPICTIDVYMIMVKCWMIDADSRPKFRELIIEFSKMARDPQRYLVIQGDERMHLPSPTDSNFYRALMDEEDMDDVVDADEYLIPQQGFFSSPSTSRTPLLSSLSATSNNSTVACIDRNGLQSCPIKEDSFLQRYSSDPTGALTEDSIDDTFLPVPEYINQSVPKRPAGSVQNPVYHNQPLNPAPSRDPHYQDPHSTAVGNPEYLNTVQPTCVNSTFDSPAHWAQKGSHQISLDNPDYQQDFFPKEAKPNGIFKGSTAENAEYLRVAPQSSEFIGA
Chain of Left-right determination factor 2 (Homo sapiens) (O00292 whole entry, looked up): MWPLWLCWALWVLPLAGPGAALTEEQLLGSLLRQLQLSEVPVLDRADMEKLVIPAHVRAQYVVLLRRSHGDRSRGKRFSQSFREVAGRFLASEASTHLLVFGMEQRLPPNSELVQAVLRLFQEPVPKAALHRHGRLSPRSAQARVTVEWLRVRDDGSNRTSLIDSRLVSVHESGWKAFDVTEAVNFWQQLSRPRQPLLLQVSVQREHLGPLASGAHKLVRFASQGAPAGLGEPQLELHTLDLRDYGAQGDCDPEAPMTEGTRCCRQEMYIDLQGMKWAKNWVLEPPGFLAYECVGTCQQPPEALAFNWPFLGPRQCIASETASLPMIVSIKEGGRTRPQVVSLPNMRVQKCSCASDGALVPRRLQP
Chain of Torsin-1A-interacting protein 1 (Homo sapiens) (Q5JTV8 whole entry, looked up): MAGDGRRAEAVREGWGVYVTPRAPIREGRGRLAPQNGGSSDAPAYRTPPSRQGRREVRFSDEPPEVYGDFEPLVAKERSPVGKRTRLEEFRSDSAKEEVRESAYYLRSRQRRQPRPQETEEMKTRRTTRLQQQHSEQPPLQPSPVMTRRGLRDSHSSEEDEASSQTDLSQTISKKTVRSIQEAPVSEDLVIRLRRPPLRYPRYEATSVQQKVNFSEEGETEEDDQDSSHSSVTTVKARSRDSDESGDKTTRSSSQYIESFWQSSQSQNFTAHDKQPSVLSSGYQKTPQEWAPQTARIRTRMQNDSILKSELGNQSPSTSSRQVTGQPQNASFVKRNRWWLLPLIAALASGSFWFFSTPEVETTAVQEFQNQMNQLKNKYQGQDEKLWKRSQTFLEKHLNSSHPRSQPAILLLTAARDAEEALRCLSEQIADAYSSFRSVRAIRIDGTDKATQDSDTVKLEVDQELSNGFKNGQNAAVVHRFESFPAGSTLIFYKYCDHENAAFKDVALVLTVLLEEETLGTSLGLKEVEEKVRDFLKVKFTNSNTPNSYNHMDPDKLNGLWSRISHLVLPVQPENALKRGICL
Chain of Follistatin-related protein 3 (Homo sapiens) (O95633 whole entry, looked up): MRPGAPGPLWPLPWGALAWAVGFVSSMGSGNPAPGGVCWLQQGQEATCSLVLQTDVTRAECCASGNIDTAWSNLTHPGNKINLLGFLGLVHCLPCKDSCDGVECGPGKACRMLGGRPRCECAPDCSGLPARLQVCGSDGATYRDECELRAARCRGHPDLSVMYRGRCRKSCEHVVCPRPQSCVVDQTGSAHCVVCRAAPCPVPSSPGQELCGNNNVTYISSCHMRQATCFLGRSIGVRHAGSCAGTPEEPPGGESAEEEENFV
Chain of Dickkopf-related protein 1 (Homo sapiens) (O94907 whole entry, looked up): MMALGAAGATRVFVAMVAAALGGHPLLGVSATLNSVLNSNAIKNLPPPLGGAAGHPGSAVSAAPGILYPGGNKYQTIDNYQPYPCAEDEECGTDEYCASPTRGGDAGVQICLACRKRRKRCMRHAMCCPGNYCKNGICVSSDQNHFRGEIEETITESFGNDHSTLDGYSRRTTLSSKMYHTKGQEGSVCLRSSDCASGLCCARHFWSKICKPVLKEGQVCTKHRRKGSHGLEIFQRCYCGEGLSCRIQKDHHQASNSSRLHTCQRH

For `O=C1C2=CC[C@H]3C(=O)N(Cc4ccc5c(c4)OCO5)C(=O)[C@H]3[C@H]2[C@H](O)[C@@H]2O[C@H]12`, the composite z-score in assay [1] was 0.557; in assay [2], -0.141; in assay [3], -0.51; in assay [5], 0.385; in assay [6] it was 0.526; in assay [7] it was 0.65. For the same compound, the composite z-score is 0.459 in [8]; 0.347 in [9]; 0.29 in assay [10]; 0.631 in assay [11]; 0.341 in assay [13]; -0.306 in [14]. Further, the composite z-score in [15] was -0.502; in assay [16] it was -0.0495; in [17], -0.346; in assay [18], -0.0381; in assay [19], 0.442; in assay [20] it was 0.251. Moreover, the z-score is 0.867 (inactive) in [4] and -0.43 in assay [12].

As to `COC(=O)C1=CCC(c2cccc(Cl)c2)O1` (stereo not given), the composite z-score in assay [1] is 1.15; in assay [2], -0.138; in [3], 0.381; in assay [5], 0.044; in assay [6], -0.842; in assay [7], -0.412. Besides, the composite z-score was -0.578 in assay [8]; -0.476 in assay [9]; 1.09 in assay [10]; 0.387 in assay [11]; 0.106 in assay [13]; 0.0588 in [14]. Moreover, the composite z-score in assay [15] was -0.23; in assay [16] it was -0.0286; in assay [17] it was -0.291; in [18] it was 0.287; in assay [19], 0.0692; in [20], 0.648. Moreover, the figures for the z-score in [4] and in [12] were -1.15 (inactive) and -2.31, respectively.

As for `O=C1C[C@@H](O)[C@@H](O)[C@@H]2[C@@H]3C(=O)N(c4ccc(F)cc4F)C(=O)[C@@H]3CC[C@@H]12`, the composite z-score in assay [1] is 0.341; in assay [2] it was -0.343; in [3], -0.602; in assay [5], 0.627; in assay [6], 0.169; in assay [7], 0.463. Further, the composite z-score in [8] was 0.447; in assay [9] it was 0.612; in assay [10] it was 0.199; in assay [11], 0.461; in assay [13], 0.585; in [14], -0.0799. Moreover, the composite z-score in [15] is -0.389; in assay [16] it was 0.441; in assay [17], -0.221; in assay [18], -0.22; in assay [19], 0.408; in assay [20], -0.157. Besides, the z-score in assay [4] is 0.337 (inactive); in assay [12], 0.586.

As for `COCCCNC(=O)[C@@]1(CCS(=O)(=O)c2ccccc2)N=C(c2ccc(OCCCO)cc2)O[C@H]1c1ccccc1`, the composite z-score in assay [1] was 1.69; in [2] it was 1.45; in [3], 1.16; in assay [5], 1.12; in assay [6], 1.29; in assay [7], -0.11. The composite z-score in assay [8] is -0.21; in [9] it was 0.026; in assay [10] it was 0.0123; in [11], 0.432; in [13], -0.133; in assay [14], 0.361. For the same compound, the composite z-score in [15] came to 0.4; in [16] it was 0.525; in assay [17], 0.179; in assay [18], 2.11; in [19], 2.95; in assay [20], 2.44. For the same compound, the z-score is 0.409 (inactive) in assay [4] and -1.2 in assay [12].

For `C#CCCCON=C1C[C@@H](O)[C@@H](O)[C@@H]2[C@@H]3C(=O)N(Cc4ccccc4)C(=O)[C@@H]3CC[C@H]12`, the composite z-score in [1] was 1.43; in assay [2], -0.369; in [3], -0.417; in assay [5], 0.388; in assay [6] it was 0.147; in assay [7], 1.03. Moreover, the composite z-score in assay [8] was 0.29; in [9], 0.525; in [10], 0.269; in assay [11] it was 0.154; in assay [13], 0.451; in assay [14] it was -0.0441. Moreover, the composite z-score in [15] is -0.273; in assay [16] it was -0.154; in assay [17] it was -0.138; in [18] it was -0.0245; in assay [19], 0.28; in assay [20], 0.234. Moreover, the z-score was -0.658 (inactive) in [4] and -1.08 in assay [12].
